This is one part of a sample in which hits are shown more often than they occur.
ALOX12 inh: inhibitors of human 12S-lipoxygenase ALOX12; purified 12hLO, xylenol orange hydroperoxide absorbance; 1.1% of 580,000 active; P18054; Potency, µM (highest dose often 108 µM), most hits filed as inhibitors; AID 1671190
Target sequence (P18054 whole entry, looked up): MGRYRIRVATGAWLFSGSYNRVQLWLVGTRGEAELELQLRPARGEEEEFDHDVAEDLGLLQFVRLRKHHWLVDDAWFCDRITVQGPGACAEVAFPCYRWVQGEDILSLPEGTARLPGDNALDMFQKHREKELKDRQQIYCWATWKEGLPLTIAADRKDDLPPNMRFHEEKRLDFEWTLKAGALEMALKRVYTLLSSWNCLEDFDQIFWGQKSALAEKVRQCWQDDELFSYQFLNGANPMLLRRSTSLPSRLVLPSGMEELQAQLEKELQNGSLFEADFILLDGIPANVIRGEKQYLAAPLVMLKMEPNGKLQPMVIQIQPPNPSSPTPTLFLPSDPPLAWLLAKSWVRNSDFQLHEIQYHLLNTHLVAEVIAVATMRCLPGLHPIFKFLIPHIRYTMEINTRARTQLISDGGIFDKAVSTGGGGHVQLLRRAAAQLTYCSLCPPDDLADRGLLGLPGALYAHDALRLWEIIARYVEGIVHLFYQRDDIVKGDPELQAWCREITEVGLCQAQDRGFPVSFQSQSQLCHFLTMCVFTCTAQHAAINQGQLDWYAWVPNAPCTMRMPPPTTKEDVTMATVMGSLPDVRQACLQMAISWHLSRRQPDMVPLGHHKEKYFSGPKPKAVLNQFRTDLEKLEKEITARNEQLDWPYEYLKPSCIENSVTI
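Hydroperoxide product was detected by ferrous iron/xylenol orange as the 573 to 405 nm absorbance ratio. Arachidonic acid at 40 uM (final) was turned over for 30 min at room temperature by 150 nM human 12hLO, pH 7.0 Hepes buffer, after 15 min compound preincubation.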
HT1080 IDH1KD tx: HT-1080 IDH1 knockdown cell toxicity (counter line). 2% of 360,000 active. Potency, µM (highest dose often 46.1 µM), most hits filed as cytotoxic. HT-1080 IDH1 knockdown viability, ATP luminescence, 48 h
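IDH1KD HT-1080 cells, 750/well, RPMI + 5% FBS; compound pinned after 2 h settling; 48 h, 37 °C; CellTiter-Glo luminescence; % activity normalised to DMSO and no-cell wells; curves fitted, classed by r2 and efficacy.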
HT1080NT lethal: kills 2HG-producing HT-1080-NT fibrosarcoma cells; HT-1080-NT fibrosarcoma viability, CellTiter-Glo ATP luminescence, 48 h; Potency, µM (series often up to 46.1 µM), hits mostly cytotoxic; 1.6% of 360,000 active;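 further: NT is the 2HG producing partner of a matched IDH1 knockdown line; nearly all actives have a fitted effect of over 55% in size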
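Compounds were tested in concentration-response format on HT-1080-NT cells for 48 hours at 37 degrees C. Cell viability came from CellTiter-Glo luminescence; curves were classified by r2, response magnitude and activity.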
IL-1B inflam inh: blocks inflammasome-driven IL-1 beta release. THP-1 LPS/ATP IL-1B secretion, AlphaLISA, 16 h; active compounds read low. activity change, % at 57.5 µM. 4.7% of 360,000 active. AID 743279; in the data active means activity change below about -50%; inconclusive means mostly about -30% to -49%
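Secreted IL-1B measured by AlphaLISA bead assay after 16 h compound exposure of THP-1 cells; compounds (final up to 57.5 uM) added 1 h before LPS (250 ng/mL) and ATP (1.25 mM) stimulation; lower signal means less secretion.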
TDP1 cell noCPT: qHTS for Inhibitors of human tyrosyl-DNA phosphodiesterase 1 (TDP1): qHTS in cells in absence of CPT; AID 686978, 2013; 15% of 420,000 active; Potency, µM (titrated, usually from 46.2 µM), most hits filed as inhibitors; DT40 Tdp1-/- hTDP1 cells, no CPT, ATP luminescence, 48 h; further: nearly all actives have a fitted effect of over 55% in size
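Cells were dispensed at 400 per well, compounds added by pin tool, plates incubated ≥48 hr at 37 °C, then CellTiter-Glo added for 30 min at room temperature before luminescence reading. Line: DT40 Tdp1-/- complemented with hTDP1; camptothecin omitted.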
TDP1 cell CPT: growth inhibition of DT40 Tdp1-/-;hTDP1 cells with camptothecin (screen for TDP1 inhibitors); AID 686979; chicken DT40 Tdp1-/-;hTDP1 cells + 20 nM CPT, ATP luminescence, 48 h; 12% of 420,000 active; Potency, µM (titrated, usually from 46.2 µM), hits mostly inhibitors; further: nearly all actives have a fitted effect of over 55% in size
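Chicken DT40 Tdp1-/- cells stably complemented with human TDP1 were seeded at 400 cells/well in medium containing 20 nM camptothecin, exposed to pin-transferred compounds, and grown at 37 °C for at least 48 hr. Viability was read as ATP luminescence.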
Hits are given with their value; i = inactive; ? = inconclusive; nt = not tested or not shown; [ ] = remark or other dose. Unless noted, the call rests on the fitted dose curve; in most records, active means well fitted curve in the direction sought with a large enough effect; inconclusive means small, poorly fitted or top-dose-only effect, or another doubt; inactive means no such curve, though single readings can be large; an effect the other way counts as inactive or inconclusive.

SMILES	ALOX12 inh	HT1080 IDH1KD tx	HT1080NT lethal	IL-1B inflam inh	TDP1 cell noCPT	TDP1 cell CPT
COc1ccc(NC(=O)C2(C)Cc3c(-c4ccc(NC(C)=O)cc4)ccnc3O2)cc1 (stereo not given)	i	i	i	?	?	?
Cc1nn(S(=O)(=O)c2ccc(C(C)(C)C)cc2)c(C)c1S(=O)(=O)N1CCCCCC1	i	nt	nt	nt	i	i
N=c1n(CC(=O)c2cccc([N+](=O)[O-])c2)c2ccccc2n1Cc1ccccc1	?	?	i	-104	21µM	16µM
COc1ccc(N(C)S(=O)(=O)c2cccc(C(=O)Nc3ccc(N4CCOCC4)cc3)c2)cc1	i	i	i	i	23µM	18µM
O=C(NC1CCCCC1)C(c1ccccc1)N1CCc2ccccc21 (stereo not given)	i	i	i	i	21µM	26µM
CCOc1nccnc1NC1CCN(C(=O)c2ccnn2CC)CC1	i	nt	nt	nt	nt	nt
O=C(CCN1CCC(c2ccccc2)C1)c1ccco1 (stereo not given)	i	nt	nt	nt	nt	nt
CCc1ccc(C(=O)c2cnc3ccc(C)cc3c2S(=O)(=O)c2ccc(OC)cc2)cc1	i	nt	nt	nt	18.4µM	23.1µM
CC1CCCCN1C(=O)CSc1nc2cc3c(cc2c(=O)n1Cc1ccc2c(c1)OCO2)OCO3 (stereo not given)	?	i	i	?	23µM	21µM
CN1CCN(C(=O)c2ccc3c(c2)N(Cc2cccc(Cl)c2)C(=O)c2ccccc2S3=O)CC1 (stereo not given)	i	i	i	i	i	i
Cc1ccccc1N1C(=O)CC(c2c[nH]c3ccccc23)C1=O (stereo not given)	i	i	i	i	i	i
CCc1ccccc1CC1CN(Cc2ccccc2)Cc2ccccc2N1c1ccc(OC)cc1 (stereo not given)	i	i	i	i	11.6µM	?
CCN(C(=O)CSc1nc(-c2ccc(C(C)C)cc2)no1)c1cccc(C)c1	i	nt	nt	nt	?	14.6µM
CC1CCCCN1C(=O)CSc1nc2ccsc2c(=O)n1Cc1ccccn1 (stereo not given)	i	i	i	i	?	?
CCCOc1ccc(C(=O)Nc2ccc(S(=O)(=O)NC3=NCCCCC3)cc2)cc1	i	i	i	i	21µM	13µM
O=C(C1CCC(Cn2c(=O)c3sccc3n(Cc3ccccc3F)c2=O)CC1)N1CCOCC1 (stereo not given)	i	nt	nt	nt	?	16.4µM
Cc1c(F)cc2c(=O)c(C(=O)O)cn3c2c1CCC3C (stereo not given)	i[22.9 µM]	nt	nt	nt	nt	nt
Cc1ccc(C)n1-c1nc(=S)[nH][nH]1	4.5µM	i	i	i	i	i
CCn1nccc1C(=O)N1CCC(Cc2noc(C3CCOCC3)n2)C1 (stereo not given)	i	nt	nt	nt	nt	nt
CC(=O)N1CCCc2cc(S(=O)(=O)NCCC3=CCCCC3)ccc21	i	?	i	i	11µM	10µM
Cc1cccc2c(N=Nc3ccccc3)c(O)[nH]c12	i	i	i	i	i	i
CC(C)C[C@@H](COCc1ccc([N+](=O)[O-])cc1)N1CCN(C(=O)c2ccc(C(F)(F)F)cc2)CCC1=O	?	?	i	i	16µM	?
CCCN1C(SCC(=O)N(CC)CC)=NS(=O)(=O)c2ccccc21	i	nt	nt	nt	nt	nt
CC(C)(C)OC(=O)CC1(C#N)c2ccccc2C(Br)=CN1C(=O)c1ccccc1 (stereo not given)	i	?	i	i	16.4µM	?
COc1ccccc1-c1cc(NC(C)=O)c2ncc(-c3ccc(S(C)(=O)=O)cc3)n2c1	?	i	i	i	?	?
SMILES	ALOX12 inh	HT1080 IDH1KD tx	HT1080NT lethal	IL-1B inflam inh	TDP1 cell noCPT	TDP1 cell CPT
CCn1c(-c2ccccc2)nn(CC(=O)NCCc2ccc(C)o2)c1=O	i	nt	nt	nt	nt	nt
CN1C(=O)/C(=C\c2ccccc2OCc2ccccc2)SC1=S	i	i	i	i	i	i
COc1cccc(-c2cnc([C@@H]3COCCN3Cc3ccccc3)[nH]2)c1	i	nt	nt	nt	nt	nt
CN(C)CCCN1c2ccc(O)cc2Sc2ccc(Cl)cc21	?	?	?	i	?	?
N#C/C(=N\Nc1ccc(S(=O)(=O)N2CCCCC2)cc1)C(N)=S	50µM	?	?	i	?	?
O=C(Cn1c(NCc2ccccc2)nc2ccccc21)N1CCCC1	i	nt	nt	nt	nt	nt
C[C@H](c1ccccc1)N1C(=O)[C@@H]2CN(C(=O)CC(C)(C)C)CCN2C1=O	i	nt	nt	nt	nt	nt
Cc1cccc(-c2nnc(SCc3coc(-c4cccs4)n3)n2C)c1	i	nt	nt	nt	nt	nt
CCCCCCOc1ccc(/C=c2\s/c(=C(/C#N)C(=O)NCc3ccco3)n(-c3ccccc3)c2=O)cc1	i	i	i	i	6.51µM	2.91µM
Cc1ccc(CC(=O)Nc2c(C(=O)N3CCN(c4ccccc4F)CC3)oc3ccccc23)cc1	i	nt	nt	nt	18µM	?
FC(F)(F)c1ccccc1/C=N/NC(=S)NCc1ccccc1	40µM	nt	nt	nt	nt	nt
COc1ccc(/C(C)=N/NC(=O)CNC(=O)CCc2ccccc2)c(OC)c1	i	?	?	i	18µM	?
CC(=O)Nc1cc(C(=O)NCc2ccc(C)cc2)ccc1S(=O)(=O)c1ccc(Cl)cc1	i	nt	nt	nt	16µM	?
CCCN(C)C1CN(Cc2cn(Cc3cccc(Cl)c3)nn2)S(=O)(=O)C1 (stereo not given)	i	i	i	i	i	i
COC(=O)C(C)Sc1nc2ccsc2c(=O)n1Cc1ccccc1 (stereo not given)	?	i	i	i	i	i
CCc1ccc(NC(=O)CSC2=Nc3ccccc3C3=NC(CCC(=O)NCc4ccccc4OC)C(=O)N23)cc1 (stereo not given)	?	nt	nt	nt	i	i
C=CCSc1nc2ccccc2c(=O)n1C1CCOC(C)(C)C1 (stereo not given)	i	i	i	i	23µM	16µM
COc1ccc(C(=O)N2CCC(c3nn(Cc4ccccc4)c(=O)[nH]3)CC2)cc1	i	nt	nt	nt	nt	nt
COc1cn(CC(=O)Nc2ccc(C)cc2C)c(CN2CCCCC2)cc1=O	i	nt	nt	nt	i	i
CC(=O)Nc1ccc(S(=O)(=O)NCc2ccc(C(=O)NCCN(C)Cc3ccccc3)cc2)cc1	i	i	i	i	i	i

Screens deposited in PubChem by National Center for Advancing Translational Sciences (NCATS).
